Read-out in experiment [1]: sulfotransferase 2A1 (SULT2A1), SULT2A1 (gene 6822)
The experiment is described as follows: LTEA_HepaRG_SULT2A1: Life Technologies and Expression Analysis (LTEA) Assay for sulfotransferase 2A1 (SULT2A1) using HepaRG (AID 2283531). To be noted: mRNA level, 48 h; actives raise or lower the signal. In short, it runs like this: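 HepaRG human liver cells, 48 h exposure in serum-free induction medium to 8 half-log concentrations topping at 100 µM (0.5% DMSO), duplicate wells. SULT2A1 mRNA measured by TaqMan qRT-PCR, normalized to ACTB/GAPDH/POLR2A; bidirectional fit against DMSO.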

Read-out in experiment [2]: Transforming Growth Factor (TGFA), TGFA (gene 7039)
As to the kind of experiment: LTEA_HepaRG_TGFA: Life Technologies and Expression Analysis (LTEA) Assay for Transforming Growth Factor (TGFA) using HepaRG (AID 2283532). To be noted: mRNA level, 48 h; actives raise or lower the signal. In short, it runs like this: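 TGFA transcript quantified by qRT-PCR (Fluidigm arrays) against three housekeeping genes, after 48 hours chemical treatment of HepaRG cells. Top concentration 100 uM with half-log dilutions, 8 points, duplicates, 0.5% DMSO.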

Read-out in experiment [3]: Transforming Growth Factor (TGFB1), TGFB1 (gene 7040)
As to the kind of experiment: LTEA_HepaRG_TGFB1: Life Technologies and Expression Analysis (LTEA) Assay for Transforming Growth Factor (TGFB1) Transporter using HepaRG (AID 2283533). To be noted: mRNA level, 48 h; actives raise or lower the signal. In short, it runs like this: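 Differentiated HepaRG cells exposed 48 hr in serum-free induction medium to eight half-log concentrations up to 100 uM (0.5% DMSO), duplicate; TGFB1 mRNA by TaqMan qRT-PCR normalised to ACTB, GAPDH, POLR2A; bidirectional fit against DMSO.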

Read-out in the next experiment: TIMP1, TIMP1 (gene 7076)
As to the kind of experiment: LTEA_HepaRG_TIMP1: Life Technologies and Expression Analysis (LTEA) Assay for TIMP1 using HepaRG (AID 2283534). The settings on record: mRNA level, 48 h; actives raise or lower the signal. The method, boiled down:
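Differentiated HepaRG cells exposed 48 h in serum-free induction medium, duplicates, eight half-log concentrations from 100 uM in 0.5% DMSO. TIMP1 mRNA by qRT-PCR normalized to ACTB, GAPDH, POLR2A; bidirectional fitting against DMSO.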

Read-out in experiment [4]: Tumor necrosis factor receptor 1 (TNFRSF1A), TNFRSF1A (gene 7132)
The experiment is described as follows: LTEA_HepaRG_TNFRSF1A: Life Technologies and Expression Analysis (LTEA) Assay for Tumor necrosis factor receptor 1 (TNFRSF1A) using HepaRG (AID 2283535). To be noted: mRNA level, 48 h; actives raise or lower the signal. The method, boiled down: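 Differentiated HepaRG cells in serum-free induction medium, exposed 48 h in duplicate to 8 half-log concentrations up to 100 uM in 0.5% DMSO. TNFRSF1A mRNA by Fluidigm TaqMan qRT-PCR, normalized to ACTB, GAPDH, POLR2A; bidirectional fit.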

Read-out in experiment [5]: Thyroid Hormone Responsive (THRSP), THRSP (gene 7069)
The experiment is described as follows: LTEA_HepaRG_THRSP: Life Technologies and Expression Analysis (LTEA) Assay for Thyroid Hormone Responsive (THRSP) using HepaRG (AID 2283536). To be noted: mRNA level, 48 h; actives raise or lower the signal. The method, boiled down: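 THRSP transcript quantified by Fluidigm qRT-PCR against three housekeeping genes after 48 h chemical exposure of HepaRG cells in serum-free induction medium; eight-point half-log series, top 100 uM, 0.5% DMSO vehicle, duplicate wells.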

Read-out in experiment [6]: Cellular tumor antigen p53 (Homo sapiens) (UniProt P04637)
As to the kind of experiment: LTEA_HepaRG_TP53: Life Technologies and Expression Analysis (LTEA) Assay for Tumor Protein P53 (TP53) using HepaRG (AID 2283537). To be noted: mRNA level, 48 h; actives raise or lower the signal. The method, boiled down: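 HepaRG, 48 h exposure, top 100 uM, half-log 8-point, 0.5% DMSO vehicle, duplicates. Read: TP53 mRNA by TaqMan qRT-PCR, normalised to ACTB/GAPDH/POLR2A; bidirectional fit vs DMSO.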

Read-out in experiment [7]: UDP glucuronosyltransferase (UGT1A1), UGT1A1 (gene 54658)
As to the kind of experiment: LTEA_HepaRG_UGT1A1: Life Technologies and Expression Analysis (LTEA) Assay for UDP glucuronosyltransferase (UGT1A1) using HepaRG (AID 2283538). The settings on record: mRNA level, 48 h; actives raise or lower the signal. In short, it runs like this:
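mRNA induction or loss of UGT1A1, by TaqMan qRT-PCR, in duplicate HepaRG wells after 48 h exposure to half-log dilutions topping at 100 uM; DMSO (0.5%) served as baseline.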

Read-out in experiment [8]: UDP glucuronosyltransferase (UGT1A6), UGT1A6 (gene 54578)
The experiment is described as follows: LTEA_HepaRG_UGT1A6: Life Technologies and Expression Analysis (LTEA) Assay for UDP glucuronosyltransferase (UGT1A6) using HepaRG (AID 2283539). To be noted: mRNA level, 48 h; actives raise or lower the signal. In short, it runs like this:
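Differentiated HepaRG cells, ~100,000/well, were exposed for 48 h in serum-free induction medium with 0.5% DMSO to 8-point half-log series topping at 100 uM, in duplicate. mRNA measured by Fluidigm TaqMan qRT-PCR, normalized to ACTB, GAPDH and POLR2A.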

Read-out in experiment [9]: X-box binding protein 1 (XBP1), XBP1 (gene 7494)
As to the kind of experiment: LTEA_HepaRG_XBP1: Life Technologies and Expression Analysis (LTEA) Assay for X-box binding protein 1 (XBP1) using HepaRG (AID 2283540). The settings on record: mRNA level, 48 h; actives raise or lower the signal. In short, it runs like this: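 Differentiated human HepaRG cells in serum-free induction medium exposed 48 h in duplicate to eight half-log concentrations up to 100 uM in 0.5% DMSO. XBP1 mRNA measured by Fluidigm TaqMan qRT-PCR, normalized to ACTB, GAPDH, POLR2A; bidirectional fitting against DMSO.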

Experiment [10] can be described thus: LTEA_HepaRG_LDH_cytotoxicity: Cytotoxicity Assessment in the Life Technologies and Expression Analysis (LTEA) Assay (AID 2283563; active = hit-call score of the fitted dose curve at least 0.9, where 1 is the maximum). The method, boiled down:
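Differentiated HepaRG cells in serum-free induction medium, exposed 48 h in duplicate to 8 half-log concentrations up to 100 uM in 0.5% DMSO. Cytotoxicity from LDH measured in spent medium, fit relative to DMSO.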

Experiment [11] is described as follows: TOX21_p53_BLA_p2_viability: Viability Assessment in the Tox21 HCT-116 p53 Agonism Beta-lactamase Assay, Phase 2 (AID 2283591; active = hit-call score of the fitted dose curve at least 0.9, where 1 is the maximum;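 also: actives lower the ATP signal meaning cytotoxicity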). The method, boiled down:
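Cytotoxicity readout: CellTiter-Glo ATP luminescence, 30 min at room temperature, after the beta-lactamase read. Cells were HCT116 exposed 16 h at 37C to compounds pin-transferred at 217-fold dilution from DMSO stocks.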

For experiment [12], the target named is Cellular tumor antigen p53 (Homo sapiens) (UniProt P04637). As to the kind of experiment: TOX21_p53_BLA_p2_ratio: Tox21 HCT-116 p53 Agonism Beta-lactamase Assay, Ratio, Phase 2 (AID 2283592; active = hit-call score of the fitted dose curve at least 0.9, where 1 is the maximum). The method, boiled down: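 First, HCT116 reporter cells settle for 5 h at 37C. Next, DMSO compound solutions are pinned in (217-fold dilution) and left 16 h. Finally, CCF4-AM substrate is loaded 2 h at room temperature and the 460/530 nm ratio read.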

Experiment [13] is described as follows: TOX21_p53_BLA_p3_viability: Viability Assessment in the Tox21 HCT-116 p53 Agonism Beta-lactamase Assay, Phase 3 (AID 2283593; active = hit-call score of the fitted dose curve at least 0.9, where 1 is the maximum;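 also: cells exposed to compound for 16 h before reading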). In short, it runs like this:
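Cellular ATP was quantified by CellTiter-Glo luminescence, read after 30 min at room temperature. Beforehand, HCT116 cells (4000/well) received compound 5 h post-seeding, 217-fold diluted from DMSO, then incubated 16 h at 37C.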

Experiment [14] concerns the target Cellular tumor antigen p53 (Homo sapiens) (UniProt P04637). As to the kind of experiment: TOX21_p53_BLA_p3_ratio: Tox21 HCT-116 p53 Agonism Beta-lactamase Assay, Ratio, Phase 3 (AID 2283596; active = hit-call score of the fitted dose curve at least 0.9, where 1 is the maximum). In short, it runs like this: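 Cells were seeded at 4000/well, rested 5 h at 37C, then dosed with DMSO compound solutions (217-fold dilution) for 16 h. CCF4-AM substrate was loaded for 2 h at room temperature, and the 460/530 nm emission ratio was fitted for gain of signal versus DMSO.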

Experiment [15] in a line: TOX21_p53_BLA_p4_viability: Viability Assessment in the Tox21 HCT-116 p53 Agonism Beta-lactamase Assay, Phase 4 (AID 2283597; active = hit-call score of the fitted dose curve at least 0.9, where 1 is the maximum;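 also: hits lower the luminescence signal meaning cytotoxicity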). The method, boiled down: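 4000 HCT116 cells per well; 5 h attachment; compounds from DMSO, 217-fold dilution; 16 h at 37C. Then CCF4-AM, 2 h RT, followed by CellTiter-Glo, 30 min RT, luminescence. Decrease = cytotoxicity.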
The target of experiment [16] is Cellular tumor antigen p53 (Homo sapiens) (UniProt P04637). As to the kind of experiment: TOX21_p53_BLA_p5_ratio: Tox21 HCT-116 p53 Agonism Beta-lactamase Assay, Ratio, Phase 5 (AID 2283599; active = hit-call score of the fitted dose curve at least 0.9, where 1 is the maximum). In short, it runs like this: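 Beta-lactamase reporter ratio (blue 460 nm over green 530 nm, 405 nm excitation) after 2 h CCF4-AM loading, in HCT-116 cells exposed 16 h at 37 C to compounds pinned at 217-fold dilution. Increases relative to DMSO baseline scored.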

The nature of experiment [17]: TOX21_p53_BLA_p5_viability: Viability Assessment in the Tox21 HCT-116 p53 Agonism Beta-lactamase Assay, Phase 5 (AID 2283600; active = hit-call score of the fitted dose curve at least 0.9, where 1 is the maximum). In short, it runs like this:
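Decreased CellTiter-Glo luminescence denotes lost viability. Exposure: 16 h at 37C, 5% CO2, with compounds from DMSO stocks diluted 217-fold in wells of 4000 cells.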

Results filed as inconclusive are left out. Active and inactive are the calls of the source. The calls were made as follows, unless noted: active = hit-call score of the fitted dose curve at least 0.9, where 1 is the maximum; inactive = score below 0.9.

Sequence of Cellular tumor antigen p53 (Homo sapiens) (P04637 whole entry, looked up): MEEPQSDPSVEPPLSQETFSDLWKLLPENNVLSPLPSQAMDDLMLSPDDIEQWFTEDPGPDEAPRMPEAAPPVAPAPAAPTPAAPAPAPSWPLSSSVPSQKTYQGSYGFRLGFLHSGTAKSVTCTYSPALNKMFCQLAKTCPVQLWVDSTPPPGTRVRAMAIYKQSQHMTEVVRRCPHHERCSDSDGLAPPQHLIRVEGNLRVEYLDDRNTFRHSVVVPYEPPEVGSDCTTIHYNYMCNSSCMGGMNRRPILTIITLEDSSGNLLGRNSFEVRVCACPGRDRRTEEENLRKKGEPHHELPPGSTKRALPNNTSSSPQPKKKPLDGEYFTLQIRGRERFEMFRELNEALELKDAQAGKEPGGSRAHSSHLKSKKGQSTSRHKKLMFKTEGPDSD

As for `c1cc[n+]2c(c1)-c1cccc[n+]1CC2`, the outcome is “inactive” in experiment [1]; “inactive” in [2]; “inactive” in experiment [3]; “inactive” in the experiment with TIMP1, TIMP1 (gene 7076); “inactive” in experiment [4]; “inactive” in experiment [5]. Moreover, the outcome in [6], in experiment [7], in experiment [8], in experiment [9], in [10] and in [11] was inactive. Besides, the result in experiment [12], in experiment [13], in experiment [14], in [16] and in [17] was inactive. Moreover, the concentration at half-maximal activity (AC50) in experiment [15] is 20 µM (active).

A word on the AC50: it is the concentration giving half of the maximal activity seen.
